Data taken from PubChem BioAssay (NCATS).
Several values for one entry are separate records, joined by “and”; a condition that tells them apart may be missing. Identical values can stand only once. Records with an inconclusive call do not appear. A number with no mark means an inactive call. Activity calls are given as the source filed them. The call rests on the fitted dose curve; in most records, active means well fitted curve in the direction sought with a large enough effect; inconclusive means small, poorly fitted or top-dose-only effect, or another doubt; inactive means no such curve, though single readings can be large; an effect the other way counts as inactive or inconclusive.

Assays:
[1] = biological target: Cellular tumor antigen p53 (Homo sapiens) (UniProt P04637); assay: Primary qHTS for small molecule compounds that upregulate eGFP-tagged delta133p53alpha (in N-terminal) cells. (AID 2060322); details: NCI-H358 eGFP-delta133p53alpha fluorescence, 24 h; activation: active compounds read high; further: nearly all actives have a fitted effect of over 75% in size;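 on activation: cells pre-induced with doxycycline then dosed without doxycycline; series mostly up to about 56 µM; 0% = DMSO vehicle and 100% = reference activator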
Summary of the method: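 NCI-H358 cells pre-induced 24 h with 10 ng/ml doxycycline for eGFP-delta133p53alpha, plated dox-free and exposed 24 h at 37C to titrated compounds. Fixed, Hoechst-stained; gated GFP peak intensity by laser scanning cytometry, normalized to DMSO (0%) and 57.5 uM 5-azacytidine (100%).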

[2] = BET inhibitor-based combinations targeting novel dependencies in MECOM-rearranged (r) AML: SET-2 cell line (AID 2202231); details: SET-2 AML cells viability, CellTiter-Glo luminescence, 48 h; viability: active compounds read low, concentration not given here; further: nearly all actives have a fitted effect of over 35% in size;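 on viability: plate controls were DMSO treated cells for no effect and wells without cells for full effect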
Summary of the method: (§1)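 Each compound was tested at eleven concentrations on cells seeded at 500/well. After two days' incubation, ATP-based luminescence reported viability; responses relative to DMSO and blank wells yielded AUC and cell-line-centred Z-AUC.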

[3] = BET inhibitor-based combinations targeting novel dependencies in MECOM-rearranged (r) AML: OCI-AML3 cell line (AID 2202232); details: Potency: OCI-AML3 viability; further: nearly all actives have a fitted effect of over 35% in size
Summary of the method: as §1

[4] = BET inhibitor-based combinations targeting novel dependencies in MECOM-rearranged (r) AML: HNT-34 cell line (AID 2202234); further: nearly all actives have a fitted effect of over 35% in size
Summary of the method: (§2)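 First, 500 cells per well were seeded; next, drugs were pinned as 11-point doses; then plates sat 48 hr in the incubator; finally CellTiter-Glo was added and luminescence read, with AUC and Z-AUC computed.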

[5] = BET inhibitor-based combinations targeting novel dependencies in MECOM-rearranged (r) AML: AML-191 cell line (AID 2202236; further: nearly all actives have a fitted effect of over 35% in size)
Summary of the method: as §1

[6] = BET inhibitor-based combinations targeting novel dependencies in MECOM-rearranged (r) AML: AML-194 cell line (AID 2202237; further: nearly all actives have a fitted effect of over 40% in size)
Summary of the method: as §1

[7] = BET inhibitor-based combinations targeting novel dependencies in MECOM-rearranged (r) AML: MV-4-11 cell line (AID 2202233); further: nearly all actives have a fitted effect of over 45% in size
Summary of the method: as §2

[8] = BET inhibitor-based combinations targeting novel dependencies in MECOM-rearranged (r) AML: UCSD-AML1 cell line (AID 2202235); further: nearly all actives have a fitted effect of over 40% in size
Summary of the method: as §2
Potency means the concentration at half of the fitted maximal effect.

Chain of Cellular tumor antigen p53 (Homo sapiens) (P04637 whole entry, looked up): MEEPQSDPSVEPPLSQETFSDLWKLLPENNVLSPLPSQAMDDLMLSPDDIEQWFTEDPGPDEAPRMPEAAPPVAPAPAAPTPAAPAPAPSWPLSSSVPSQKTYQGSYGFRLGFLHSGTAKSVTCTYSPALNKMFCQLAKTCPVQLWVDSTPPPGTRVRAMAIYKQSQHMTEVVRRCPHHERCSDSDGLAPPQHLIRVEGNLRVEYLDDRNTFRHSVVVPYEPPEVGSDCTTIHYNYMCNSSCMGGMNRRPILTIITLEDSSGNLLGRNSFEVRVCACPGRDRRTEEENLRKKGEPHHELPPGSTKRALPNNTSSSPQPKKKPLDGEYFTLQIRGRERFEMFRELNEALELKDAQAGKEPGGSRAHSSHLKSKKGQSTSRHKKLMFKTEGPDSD

| SMILES | activation [1] | viability [2] [%] | Potency [3] | Potency [4] | Potency [5] | Potency [6] | Potency [7] | Potency [8] | Potency [2] | Potency [1] |
| --- | --- | --- | --- | --- | --- | --- | --- | --- | --- | --- |
| O=C(O)c1cc(=O)c2c(OCC(O)COc3cccc4oc(C(=O)O)cc(=O)c34)cccc2o1 | 19.8% | 114 | inactive | inactive | inactive | inactive |  |  |  |  |
| CCCNS(=O)(=O)Nc1ncnc(OCCOc2ncc(Br)cn2)c1-c1ccc(Br)cc1 | -5.9% | 97.8 | inactive |  |  | inactive |  |  |  |  |
| Cn1c(=O)c2c(ncn2CC(O)CO)n(C)c1=O (centres undefined) | 5.02% and 16.6% | 118 |  | inactive | inactive |  | inactive | inactive |  |  |
| CC[C@H](NC(C)C)[C@H](O)c1ccc(O)c2[nH]c(=O)ccc12 | -13% and -16.9% | 117 |  | inactive | inactive |  | inactive | inactive |  |  |
| COc1ccc2c3n(c(=NC(=O)c4cccnc4)nc2c1OC)CCN3 | -16.5% | 112 | 0.235 µM (active) | 0.332 µM (active) | 0.468 µM (active) | 1.18 µM (active) |  |  |  |  |
| NCCCC(O)(P(=O)(O)O)P(=O)(O)O | 36.7% and -7.88% | 114 | inactive | inactive | inactive | inactive |  |  |  |  |
| COc1cc(C(=O)NC2CCN(C)CC2)ccc1Nc1ncc2c(n1)N(C1CCCC1)CCC(=O)N2C(C)C | 7.36% |  | 14.8 µM (active) |  | 18.6 µM (active) | 23.5 µM (active) |  |  | 23.5 µM (active) |  |
| CC1(C)O[C@@H]2C[C@H]3[C@@H]4CCC5=CC(=O)C=C[C@]5(C)[C@@]4(F)[C@@H](O)C[C@]3(C)[C@]2(C(=O)CO)O1 | -9.6% | 115 |  | inactive |  |  | inactive | inactive |  |  |
| Cc1ccc(-n2nc(C(C)(C)C)cc2NC(=O)Nc2ccc(OCCN3CCOCC3)c3ccccc23)cc1 | 23.4% | 102 | 18.6 µM (active) |  | 18.6 µM (active) | inactive |  | inactive |  |  |
| O=C(O)c1ccc(-n2nc(-c3ccccc3O)nc2-c2ccccc2O)cc1 | -1.69% and -24.7% |  | 14.8 µM (active) |  | 16.6 µM (active) |  |  | inactive | 20.9 µM (active) |  |
| COc1c(N2C[C@@H]3CCCN[C@H]3C2)c(F)cc2c(=O)c(C(=O)O)cn(C3CC3)c12 | 0.987% |  | inactive |  | inactive | inactive |  |  | 14.8 µM (active) |  |
| C[C@]12CCC3c4ccc(O)cc4CCC3C1CCC2=O (some centres undefined) | -0.196% | 99.9 | inactive |  | inactive | inactive |  | 26.3 µM (active) |  |  |
| O=C1NCCc2[nH]c(-c3ccncc3)cc21 |  |  |  | 3.32 µM (active) | 1.66 µM (active) | 2.63 µM (active) | 1.86 µM (active) | 2.63 µM (active) | 3.72 µM (active) | 7.69 µM (active) |
| O=[N+]([O-])c1ccc(Nc2ccccc2-c2ccccc2)c2nonc12 |  |  |  | 23.5 µM (active) | 20.9 µM (active) |  | 26.3 µM (active) | inactive | 20.9 µM (active) | 9.68 µM (active) |
| c1cc(-c2sc(-c3ccncc3)c(-c3ccncc3)c2-c2ccncc2)ccn1 | 6.76% | 103 | inactive |  | inactive | inactive |  | inactive |  |  |
| CC(C)(F)C[C@H](N[C@@H](c1ccc(-c2ccc(S(C)(=O)=O)cc2)cc1)C(F)(F)F)C(=O)NC1(C#N)CC1 | -2.96% | 104 | inactive |  | inactive |  |  | inactive |  |  |
| C[C@]12CC[C@@H]3c4ccc(O)cc4CC[C@H]3[C@H]1[C@@H](O)[C@@H](O)[C@H]2O | 9.46% | 104 | inactive |  | inactive |  |  | inactive |  |  |
| COc1cc(NC(=O)c2ccc(-c3ccc(Cl)cc3)o2)cc(OC)c1 | 1.2% | 110 | inactive | inactive | inactive | inactive |  |  |  |  |
| Cn1c(=O)c(Oc2ccc(F)cc2F)cc2cnc(NC3CCOCC3)nc21 | -33.7% | 115 | inactive | inactive | inactive | inactive |  |  |  |  |
| COc1cc2nccc(Oc3ccc(NC(=O)Nc4ccc(F)cc4F)c(F)c3)c2cc1OC | 5.39% | 108 |  | 1.66 µM (active) |  |  | 0.0934 µM (active) | 2.09 µM (active) |  |  |
| Cc1cc(O)c2c(c1)C(=O)c1cccc(O)c1C2=O | 32.6% | 116 |  | inactive | inactive | inactive | inactive | inactive |  |  |
| CC[C@H](C=C[C@@H](C)[C@H]1CC[C@H]2[C@@H]3CC=C4C[C@@H](O)CC[C@]4(C)[C@@H]3CC[C@]12C)C(C)C | -9.05% | 107 |  | inactive | inactive | inactive | inactive | inactive |  |  |
| O=c1cc(-c2ccccc2)oc2cc(O)cc(O)c12 | 3.3% | 85.1 |  | 23.5 µM (active) |  |  | 16.6 µM (active) |  |  |  |

| SMILES | activation [1] | viability [2] [%] | Potency [3] | Potency [4] | Potency [5] | Potency [6] | Potency [7] | Potency [8] | Potency [2] | Potency [1] |
| --- | --- | --- | --- | --- | --- | --- | --- | --- | --- | --- |
| C[C@@H]1CN(CC(=O)Nc2ccc3c(c2)Cc2cccc(-c4cc(=O)cc(N5CCOCC5)o4)c2S3)C[C@H](C)O1 |  | 86.1 |  |  |  |  | 14.8 µM (active) |  |  | 27.3 µM (active) |
| CN1c2cc(O)c(N=NC(N)=O)cc2CC1S(=O)(=O)O (centres undefined) | 16.4% | 89.9 | inactive |  | inactive | inactive |  | inactive |  |  |
| CC(=O)NC(CS)C(=O)O (centres undefined) | 60.6% | 104 |  | inactive | inactive |  | inactive | inactive |  |  |
| Cn1cc(-c2ccc3nnc(Sc4ccc5ncccc5c4)n3n2)cn1 | -0.663% | 107 | inactive |  | inactive | inactive |  | inactive |  |  |
| Nc1ccc(S(N)(=O)=O)cc1 | -29.9% and 4.8% | 93.8 |  | inactive | inactive | inactive | inactive | inactive |  |  |
| CC(C)(C#N)c1cc(Cn2cncn2)cc(C(C)(C)C#N)c1 | 2.42% | 107 | inactive |  | inactive | inactive |  | inactive |  |  |
| O=C(O)c1nc(=O)[nH]c(=O)[nH]1 | 3.67% | 105 |  | inactive | inactive | inactive | inactive | inactive |  |  |
| C#CCC(Cc1cnc2nc(N)nc(N)c2n1)c1ccc(C(=O)N[C@@H](CCC(=O)O)C(=O)O)cc1 (some centres undefined) | -21.3% |  |  |  |  |  | 0.0053 µM (active) |  | 0.0019 µM (active) |  |
| Cc1cc2c(cc1CC(=O)c1sccc1S(=O)(=O)Nc1onc(C)c1Cl)OCO2 | -10% and -11% | 68.3 |  | inactive | inactive |  | inactive | inactive |  |  |
| CCCCCCCCCCCCCCCC(=O)O[C@H]1[C@@H](O)[C@@H](O)[C@@H]([C@H](NC(=O)[C@@H]2C[C@@H](CCC)CN2C)[C@H](C)Cl)O[C@@H]1SC | 17.9% | 108 |  |  |  |  | 16.6 µM (active) |  |  |  |
| CC(C)C[C@H](CC(=O)O)C(=O)N[C@@H](Cc1c[nH]c2ccccc12)C(=O)N[C@@H](C)c1ccccc1 | -21.8% | 104 |  |  |  |  | inactive |  |  |  |
| C=Cc1c(C)c2cc3nc(cc4[nH]c(cc5nc(cc1[nH]2)C(C)=C5CCC(=O)O)c(CCC(=O)OC)c4C)[C@@]1(C)C3=CC=C(C(=O)OC)[C@H]1C(=O)OC | 9.63% | 97.6 |  | 18.6 µM (active) | inactive | inactive | 26.3 µM (active) | inactive |  |  |
| O=C(CCCCCCC(=O)Nc1cccnc1)NO | 50.9% |  |  | 4.68 µM (active) | 3.32 µM (active) | 8.33 µM (active) | 2.35 µM (active) |  | 5.25 µM (active) |  |
| CNC(=O)[C@H](Cc1ccccc1)NC(=O)[C@H](CC(C)C)[C@H](CSc1cccs1)C(=O)NO | -8.09% | 98.9 |  |  | 13.2 µM (active) | inactive | 7.42 µM (active) | inactive |  |  |
| CCN(c1ccccc1)c1cc(NC)[n+](C)c(C)n1 | 3.67% | 117 |  | inactive | inactive | inactive | inactive | inactive |  |  |
| CCn1c(-c2nonc2N)nc2c(C#CC(C)(C)O)ncc(OC[C@H]3CCCNC3)c21 | -17.2% | 101 |  | 16.6 µM (active) |  | 20.9 µM (active) | 18.6 µM (active) |  |  |  |
| CC(=O)OC[C@@H]1O[C@@H](n2ccc(=O)[nH]c2=O)[C@H](OC(C)=O)[C@H]1OC(C)=O | 5.73% | 108 |  | inactive | inactive | inactive | inactive | inactive |  |  |
| N#CNC(=NCCCCCCOc1ccc(Cl)cc1)Nc1ccncc1 | 37.2% |  |  |  | 0.0186 µM (active) |  | 0.0372 µM (active) |  | 13.2 µM (active) |  |
| Fc1ccc(Cl)cc1-c1nc(Nc2ccncc2)c2nccnc2n1 | 0.772% | 110 |  | inactive | inactive | inactive | inactive | inactive |  |  |
| O=C(O)CCNC(=O)c1ccc(N=Nc2ccc(O)c(C(=O)O)c2)cc1 | -19.8% and -1.86% | 118 |  | inactive | inactive | inactive | inactive | inactive |  |  |
| CNNCc1ccc(C(=O)NC(C)C)cc1 | -0.837% | 112 |  | inactive | inactive | inactive | inactive | inactive |  |  |
| CCOC(=O)O[C@]1(C(=O)OCCl)CC[C@H]2[C@@H]3CCC4=CC(=O)C=C[C@]4(C)[C@H]3[C@@H](O)C[C@@]21C | -7.34% |  |  | inactive |  | inactive | inactive |  | 1.05 µM (active) |  |
